LmPK inh: LmPK (Leishmania mexicana) enzyme inhibition | purified LmPK, Kinase-Glo ATP luminescence, 1 h | AID 1721 | Potency, µM (doses to about 57.5 µM), inactives show top-dose activity change, negative = inhibition, hits mostly inhibitors | hit rate 0.37% among 290,000 | Q27686; note: potency is the fitted concentration of half-maximal effect; % is set by controls: 0 for no effect and ±100 for the full control effect
Target sequence (Q27686 whole entry, looked up): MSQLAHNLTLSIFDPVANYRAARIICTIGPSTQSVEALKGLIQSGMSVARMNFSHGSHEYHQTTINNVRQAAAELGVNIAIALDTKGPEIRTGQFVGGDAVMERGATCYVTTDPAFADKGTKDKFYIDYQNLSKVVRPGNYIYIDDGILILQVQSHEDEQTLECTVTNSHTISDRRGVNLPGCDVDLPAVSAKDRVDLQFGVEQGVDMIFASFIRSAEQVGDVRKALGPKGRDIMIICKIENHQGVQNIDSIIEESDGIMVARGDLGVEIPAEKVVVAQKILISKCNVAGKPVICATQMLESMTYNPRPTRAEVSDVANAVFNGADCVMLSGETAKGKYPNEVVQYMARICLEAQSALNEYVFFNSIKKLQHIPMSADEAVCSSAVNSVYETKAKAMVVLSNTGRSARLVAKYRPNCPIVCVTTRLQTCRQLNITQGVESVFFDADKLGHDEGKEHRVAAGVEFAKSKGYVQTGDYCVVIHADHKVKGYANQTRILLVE
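Screened at intermediate enzyme activity to detect both inhibitors and activators: LmPK at 0.1 nM, with a 0.5 nM enzyme column as activation reference. PEP 0.5 mM, ADP 0.1 mM; ATP detected by luminescence after 1 h.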
FBPA Giardia inh: blocks Giardia fructose-bisphosphate aldolase activity. A8B2U2. purified Giardia FBPA. Potency, µM (top dose mostly 59.6 µM), for inactives: at the top dose activity, negative = inhibition, actives largely listed as inhibitors. hit rate 0.71% among 290,000. AID 2451; note: potency is the fitted concentration of half-maximal effect; % is set by controls: 0 for no effect and ±100 for the full control effect; nearly all actives have a fitted effect of over 55% in size
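40 nM FBPA preincubated 10 min at RT with compound (up to 57.5 uM final), then substrate plus GAPDH/TPI/NAD/arsenate coupling and diaphorase/resazurin added. Fluorescence read after 20 min at RT, 525/598 nm.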
RE007 growth inh: less growth of the S. pombe RE007 Vpr strain; hit rate 0.21% among 360,000; Potency, µM (highest dose often 92.2 µM), without a hit: at the top dose activity change, negative = less growth, actives largely listed as inhibitors; S. pombe RE007 Vpr strain, BacTiter-Glo ATP luminescence, 24 h; active = well fitted falling curve with a large enough effect; inconclusive = small, poorly fitted or top-dose-only effect; inactive = no such curve, though single readings can be large or run the other way; note: potency is the fitted concentration of half-maximal effect; % is set by controls: 0 for no effect and ±100 for the full control effect; nearly all actives have a fitted effect of over 50% in size
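Fission yeast RE007 carrying one integrated HIV-1 vpr copy, seeded at OD 0.01 in PMG+AL medium with 23 nL pinned compound. Grown 24 h at 30 degrees; viability read by BacTiter-Glo luminescence after 5 min.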
CHX counter: counter-screen for Shiga toxin inhibitors: cycloheximide protein synthesis inhibition | cell reporter, cycloheximide protein synthesis inhibition counterscreen | max response, % | hit rate 12% among 300,000; in the data active = max response mostly above about 13%, no sharp cut-off; inactive = mostly below about 14%; note: read at 38.3 µM for the half of the compounds with a filed dose; 0% is about no effect
Shiga toxin inh: Shiga toxin inhibition. hit rate 9.2% among 290,000. Vero cells, Shiga toxin protein synthesis inhibition reporter. AID 2315. inhibition, % at 38.7 µM; in the data active = inhibition mostly above about 28%, no sharp cut-off; inactive = mostly below about 43%; note: 0% is about no effect
TbPYK inhibitor: blocks Trypanosoma brucei pyruvate kinase; Q57TT1; TbPYK enzyme, Kinase-Glo Plus ATP luminescence, 45 min; Potency, µM (top dose mostly 76.8 µM), for the others: at the highest dose activity, negative = inhibition, most hits filed as inhibitors; hit rate 0.12% among 410,000; AID 624173; note: potency is the fitted concentration of half-maximal effect; % is set by controls: 0 for no effect and ±100 for the full control effect; nearly all actives have a fitted effect of over 50% in size
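TbPYK + substrate in 50 mM TEA pH 7.2, 100 mM KCl, 10 mM MgCl2, 0.05% BSA, 0.01% Tween-20; cpd pinned; ADP 130 uM final; 45 min RT; Kinase-Glo Plus 10 min; luminescence endpoint.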
Numbers without * were called inactive; ? = inconclusive; . = no result given. This is one part of a sample in which hits are shown more often than they occur. Unless noted, calls come from the whole dose curve; as a rule, active = well fitted curve in the direction sought with a large enough effect; inconclusive = small, poorly fitted or top-dose-only effect, or another doubt; inactive = no such curve, though single readings can be large; an effect the other way counts as inactive or inconclusive.

SMILES	LmPK inh	FBPA Giardia inh	RE007 growth inh	CHX counter	Shiga toxin inh	TbPYK inhibitor
CCCCSc1ncnc2[nH]ncc12	-6%	-1%	-7%	23*	25	-6%
O=C(CC(Nc1cccc(Cl)c1Cl)C(=O)O)c1ccccc1 (centres undefined)	5%	11%	-5%	57*	102*	-15%
c1ccc(CSC2=NCCS2)cc1	-2%	11%	4%	29	120*	-4%
CCOc1ccc(NC(=O)c2ccc(NC(=O)CCS(=O)(=O)c3cccs3)cc2)cc1	.	.	.	.	.	0%
Cc1ccc(OCc2cc(C(=O)N(C)CCc3nc4ccccc4[nH]3)no2)cc1C	-8%	5%	2%	27*	22	-8%
CC(=O)Nc1ccc(NC(=S)NC(=O)C2CC2)cc1	4%	-9%	7%	25*	64*	-2%
O=C(COCc1cc(-c2ccc(F)cc2)on1)Nc1cccc(C(F)(F)F)c1	.	.	.	.	.	5%
Cc1nnc(C(C)C)n1C1C[C@H]2CC[C@@H](C1)N2CC[C@H](NC(=O)C1CCC(F)(F)CC1)c1ccccc1 (some centres undefined)	.	.	.	.	.	2%
O=C(Nc1ccc2nc(SCc3ccccc3)sc2c1)c1cccc(F)c1	.	.	.	.	.	-4%
COc1cccc(-c2csc(N3CCN(C(=S)Nc4ccc(Cl)cc4)CC3)n2)c1	0%	0%	2%	24*	75*	-14%
Cc1nn2c(-c3cccc(NC(=O)CSc4nc5ccccc5o4)c3)nnc2c2ccccc12	1%	6%	-1%	14*	18	-17%
CN(C)S(=O)(=O)c1cccc(N=C2NN=C(c3ccccc3)CS2)c1	0%	0%	0%	2	1	-12%
N#C/C(=C(/O)CSc1ccccn1)c1nc2ccccc2s1	0%	11%	-6%	25*	47	-3%
CCOc1ccc(CNC(=O)c2ccc(NC(=O)C3=CSCCO3)cc2)cc1	1%	-7%	-5%	34*	20	-5%
Cc1noc(C)c1COc1ccccc1C(=O)NC1CCC(C)CC1 (centres undefined)	-3%	.	-10%	27*	55*	4%
O=C(CCCc1ccccc1)NCCc1ccc(F)cc1	-5%	-3%	-11%	29*	92*	-8%
CCCc1c(C(=O)N/N=C/c2c[nH]c3ccccc23)nnn1-c1nonc1N	.	.	1%	.	.	-9%
CCn1cc(CN2CCC(C(=O)Nc3cccc(-c4cccc(OC)c4)c3)CC2)c(C)n1	-6%	.	-14%	-3	12	-6%
O=C(Nc1sc2c(c1C(=O)N1CCCCC1)CCCC2)c1ccccc1Cl	.	.	.	.	.	1%
Cc1ccc2c(Sc3ccc(Cl)cc3)c(C(=O)N3CCCCC3)[nH]c2c1	.	.	.	.	.	-1%
CC(=O)N1c2ccc(S(=O)(=O)N3CCN(c4ccc(C)cc4C)CC3)cc2CC1C (centres undefined)	.	.	.	.	.	0%
Cc1ccc(-c2cc(C(=O)NC3CCCC3)no2)cc1	-2%	-8%	25%	37*	92*	7%
c1ccc(CNc2ccc3ccccc3n2)nc1	18µM*	7%	-10%	30*	58	-7%
COc1ccc(C2=C(C)C(=O)N(Cc3ccc(C(=O)NCc4ccc(C)cc4)cc3)S2(=O)=O)cc1	.	.	.	.	.	-4%
CC(C)(C)NC(=O)C(=O)N/N=C/c1ccc(Br)cc1	1%	-2%	-13%	15	13	5%
SMILES	LmPK inh	FBPA Giardia inh	RE007 growth inh	CHX counter	Shiga toxin inh	TbPYK inhibitor
Cc1c(C(=O)Nc2nccs2)oc2ccccc12	.	.	-12%	.	.	-1%
Cc1ccc(/C=C/C(=O)c2c(C)nc3ccccn23)cc1	-24%	-8%	-4%	39*	70*	-13%
COc1ccc(CC(=O)N2CCc3cc(OC)c(OC)cc3C2COc2ccc3c(C)cc(=O)oc3c2)cc1OC (centres undefined)	.	.	.	.	.	1%
COC(=O)c1cc(OC)c(OC)cc1NC(=O)c1ccc2c(c1)CCN2S(=O)(=O)c1ccccc1	.	.	.	.	.	0%
O=C(Nc1ccc(Br)cc1)c1cccc(OC(=S)N2CCOCC2)c1	4%	-9%	10%	19*	50*	-10%
COc1ccc(-c2sc(Nc3ccc(F)c(F)c3F)nc2CCC(=O)NN)cc1	2%	5%	-5%	42*	100*	-2%
COc1cccc(/C=N/NC(=O)c2nc(-c3ccccc3)cc(-c3ccccc3)n2)c1O	0%	-12%	5%	15*	13	-9%
CC(C)CNS(=O)(=O)c1ccc(CCC(=O)Nc2ccc3c(c2)OCCO3)cc1	1%	1%	0%	6	9	-15%
CCOc1ccccc1NC(=O)CSc1nc2c(oc3ccccc32)c(=O)n1C(C)C	.	.	.	.	.	0%
CC(=O)Nc1nc(C2COc3ccccc3O2)cs1 (centres undefined)	-4%	-8%	?	32*	50*	0%
Cc1ccc2nc(-c3cccc(N)c3)[nH]c2c1	16µM*	-20%	?	17*	33*	-15%
CCOC(=O)N1CCN(C(=O)/C(=C/c2cccc3ccccc23)NC(=O)c2ccc(OC)cc2)CC1	2%	3%	20%	17*	11	-5%
O=C(Nc1ccccc1)c1nnn(Cc2ccccc2)c1NC(=O)C(F)(F)F	19%	27%	2%	45*	79*	4%
O=C1C=C(CO)OCC1=O	.	.	.	.	.	2%
O=C(Nc1ccc2c(c1)CCC2)c1c(F)cccc1Cl	-2%	-10%	-24%	54*	112*	3%
CC(C)CCOc1ccc(C(=O)Nc2sc3c(c2C#N)CCCCC3)cc1	.	.	.	.	.	-5%
CCCc1nnc(NC(=O)c2cc(=O)c3ccccc3o2)s1	.	.	.	.	.	-3%
Cc1csc(NC(=O)Cc2ccc(Br)cc2)n1	10%	7%	4%	31*	61	-4%
CCS(=O)(=O)C1=NN2C(=N)/C(=C\c3ccc(OS(=O)(=O)c4ccccc4)cc3)C(=O)N=C2S1	2%	.	0%	33*	38	0%
Cc1ccc(NC(=O)Cc2noc3ccccc23)c(C)c1	0%	-1%	34%	12	32*	-2%
O=C(COc1cccc2cccnc12)N1CCc2ccccc21	-2%	-20%	4%	18*	63*	1%
CC(C)c1ccc(Nc2sc(C(=O)c3ccccc3)c(N)c2S(=O)(=O)c2ccccc2)cc1	.	.	.	.	.	2%
CCc1ccc(NC(=S)Nc2cccc3cnccc23)cc1	3%	?	?	36*	65*	-4%
COc1c2c(cc3oc(=O)ccc13)OC(C)(C)C=C2	0%	0%	-4%	20*	40*	2%
N/C(=N\OC(=O)C1CCCCC1)c1ccccn1	14µM*	-1%	-28%	31*	86*	-27%

Screens: PubChem, National Center for Advancing Translational Sciences (NCATS)
